{"source": "PubChem BioAssay AID651640", "about": "(Broad Institute, 2012)", "note": "“And” between values parts separate entries of the source, which are not always exact repeats. Identical values can stand only once. Out of some 350,000 compounds screened, about 6,000 (1.7%) were called active. Not shown: some 5% with an inconclusive outcome. Cut-off read from the data, not from the text of the source: active = CPE inhibition above about 20% (passing the limit was not always enough); inconclusive = no clear call, values can overlap the other calls; tested in BHK-21 cells. Shown is part of a subset that was picked to be rich in actives. Some structures have more than one record in an assay (separate samples or runs), and their calls can disagree.", "data": [{"assay": "protection of cells from dengue 2 killing – plate reader, single concentration, primary screen (AID 651640);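 note: 0% = median of neutral control wells and 100% = median of positive control wells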", "conditions": "DENV2-infected cells, cytopathic effect rescue, at 9.99 µM, stronger effect = higher value", "values": [{"smiles": "CS(=O)(=O)N1CC2(C1)[C@H](c1ccccc1)[C@@H](CO)N2C(=O)c1ccccc1", "CPE inhibition": "0.143% (inactive)"}, {"smiles": "O=C(Cc1ccccn1)N1CC(=O)N2[C@H](C1)[C@@H](c1ccc(-c3ccccc3)cc1)[C@@H]2CO", "CPE inhibition": "4.12% (inactive)"}, {"smiles": "CCOC(=O)/C=C/c1ccccc1O", "CPE inhibition": "-9.35% (inactive)"}, {"smiles": "CCN1C(=S)N[C@@H](CCc2ccccc2)[C@H](C(=O)OC)[C@H]1C", "CPE inhibition": "65.7% (active)"}, {"smiles": "O=C(NCCCN1CCCCC1)C1CC(=O)N(CCc2ccccc2)C1", "note": "(stereo not given)", "CPE inhibition": "4.06% (inactive)"}, {"smiles": "COC(=O)[C@]12C[C@H](CC(=O)NCc3ccc(C)o3)C(=O)N(CCC3=CCCCC3)C1=C[C@H](C(C)(C)C)O[C@@H]2C", "CPE inhibition": "13.9% (inactive)"}, {"smiles": "C/C=C/c1ccc([C@@H]2[C@@H](CO)N(CC3CCCC3)C23CN(S(=O)(=O)CC)C3)cc1", "CPE inhibition": "-5.75% (inactive)"}, {"smiles": "C[C@H](CO)N1C[C@H](C)[C@@H](CN(C)S(=O)(=O)c2cccs2)Oc2ccc(NC(=O)Nc3ccc(C(F)(F)F)cc3)cc2CC1=O", "CPE inhibition": "3.14% (inactive)"}, {"smiles": "COc1ccccc1C(=O)NCCC(=O)NN1C(=O)NC2(CCCCC2)C1=O", "CPE inhibition": "0.164% (inactive)"}, {"smiles": "CCCCNc1c(-c2ccc(OC)c(Sc3ccc(OC)cc3)c2)nc2ccc(Cl)cn12", "CPE inhibition": "30.7% (active)"}, {"smiles": "O=C1NC[C@@H](c2ccccc2)OC(=O)[C@H](Cc2ccc(F)cc2)CC/C=C/C[C@H]1CC(=O)N(CCO)Cc1ccccc1", "CPE inhibition": "-5.29% (inactive)"}, {"smiles": "C[C@@H]1CN([C@H](C)CO)C(=O)c2cccc(NC(=O)NC3CCCCC3)c2O[C@H]1CN(C)Cc1ccc(C(F)(F)F)cc1", "CPE inhibition": "0.691% (inactive)"}, {"smiles": "O=C(NCc1ccccc1)C1=C[C@@H](C2CCCCC2)C[C@@H](OCc2ccc(CO)cc2)O1", "CPE inhibition": "-6.36% (inactive) and 1.63% (inactive)"}, {"smiles": "CO[C@@H]1CN(C)C(=O)c2cc(NC(=O)c3cc(C)on3)ccc2OC[C@@H](C)N(C(C)=O)C[C@@H]1C", "CPE inhibition": "5.53% (inactive)"}, {"smiles": "COCCNC(=O)C[C@H]1CC[C@@H]2[C@H](COc3ccc(NC(=O)Nc4cccc(F)c4)cc3C(=O)N2C)O1", "CPE inhibition": "-0.175% (inactive)"}, {"smiles": "COc1ccccc1C#Cc1ccc([C@H]2[C@H](CO)N3CCCCN(C(=O)C4CCC4)C[C@@H]23)cc1", "CPE inhibition": "-8.41% (inactive)"}, {"smiles": "O=C(CN1CCOCC1)N1C[C@@H]2N[C@H](C1)C2c1ccc(-c2ccncc2)cc1", "note": "(stereo not given in full)", "CPE inhibition": "-7.01% (inactive)"}, {"smiles": "COc1ccc(S(=O)(=O)Nc2ccc3c(c2)CC(=O)N([C@@H](C)CO)C[C@@H](C)[C@@H](CN(C)C(=O)Nc2c(C)noc2C)O3)cc1", "CPE inhibition": "29.8% (active)"}, {"smiles": "COC(=O)[C@]12C[C@H](CC(=O)NCCCCc3ccccc3)C(=O)N(Cc3ccc4c(c3)OCO4)C1=C[C@H](C(C)(C)C)O[C@@H]2C", "CPE inhibition": "1.32% (inactive)"}, {"smiles": "CCCC(=O)Nc1ccc2c(c1)C(=O)N(C)C[C@H](OC)[C@@H](C)CN(C(C)=O)[C@H](C)CO2", "CPE inhibition": "68% (active)"}, {"smiles": "CNC[C@@H]1OCCCC[C@H](C)Oc2ccc(NC(=O)Nc3ccc(OC)cc3)cc2C(=O)N([C@H](C)CO)C[C@@H]1C", "CPE inhibition": "7.49% (inactive)"}, {"smiles": "Cc1ccccc1CN(C)C[C@H]1OCc2cn(nn2)CCCC(=O)N([C@@H](C)CO)C[C@H]1C", "CPE inhibition": "-8.88% (inactive)"}, {"smiles": "OC[C@H]1[C@@H](c2ccc(/C=C/c3ccccc3)cc2)[C@H]2CN(Cc3cccnc3)CCCCN21", "CPE inhibition": "23.8% (active)"}, {"smiles": "COC(=O)C[C@@H]1C[C@@H]2c3cc(NC(=O)NC4CCCC4)ccc3O[C@@H]2[C@@H](CO)O1", "CPE inhibition": "-3.24% (inactive)"}, {"smiles": "O=C(NCc1ccccc1)[C@@H]1CCCN1C(=O)[C@H]1CCCN1C(=O)c1cccc(Cl)c1", "CPE inhibition": "-9.03% (inactive)"}, {"smiles": "COCC(=O)Nc1ccc2c(c1)C(=O)N(C)C[C@@H](OC)[C@H](C)CN(C(=O)c1cccnc1)[C@H](C)CO2", "CPE inhibition": "7.26% (inactive)"}, {"smiles": "C[C@@H](O)C#Cc1ccc([C@@H]2[C@H]3CN(C(=O)c4ccc5c(c4)OCO5)CCCCN3[C@H]2CO)cc1", "CPE inhibition": "2.09% (inactive)"}, {"smiles": "C[C@H]1CN([C@@H](C)CO)C(=O)Cc2cc(NC(=O)C3CC3)ccc2O[C@@H]1CN(C)S(=O)(=O)c1cccs1", "CPE inhibition": "0.692% (inactive)"}, {"smiles": "Cc1noc(C)c1NC(=O)N(C)C[C@@H]1OCCCC[C@H](C)Oc2ccc(NC(=O)NC3CCCCC3)cc2C(=O)N([C@H](C)CO)C[C@@H]1C", "CPE inhibition": "-0.006% (inactive)"}, {"smiles": "COCC(=O)N1CC[C@@H]2[C@@H](CO)Nc3ccc(-c4ccc(C(=O)N(C)C)cc4)cc3[C@@H]21", "CPE inhibition": "5.72% (inactive)"}, {"smiles": "COc1ccccc1NC(=O)N1CC(=O)N2[C@H](CO)[C@H](c3ccc(C#Cc4ccccc4)cc3)[C@H]2C1", "CPE inhibition": "8.69% (inactive)"}, {"smiles": "CNC[C@@H]1Oc2cc(C#Cc3ccc(F)cc3)ccc2S(=O)(=O)N([C@@H](C)CO)C[C@H]1C", "CPE inhibition": "7.09% (inactive)"}, {"smiles": "COc1ccc(NC(=O)Nc2ccc3c(c2)C(=O)N([C@@H](C)CO)C[C@@H](C)[C@@H](CN(C)Cc2ccncc2)OCCCC[C@@H](C)O3)cc1", "CPE inhibition": "-9.1% (inactive)"}, {"smiles": "CCC(=O)Nc1ccc2c(c1)OC[C@H](C)N(C(=O)c1ccncc1)C[C@H](C)[C@H](OC)CN(C)C2=O", "CPE inhibition": "-6.05% (inactive)"}, {"smiles": "O=C(O)c1ccc(N/N=C/c2cn(-c3ccccc3)nc2-c2cccs2)cc1", "CPE inhibition": "-1.67% (inactive)"}, {"smiles": "CCCCc1nc2cc(C(=O)N3CCCCC3CCO)ccc2o1", "note": "(stereo not given)", "CPE inhibition": "6.93% (inactive)"}, {"smiles": "O=C(O)C1CCCCC1C(=O)N1CCN(S(=O)(=O)c2ccc(F)cc2)CC1", "note": "(stereo not given)", "CPE inhibition": "70.6% (active)"}, {"smiles": "C[C@H]1CN([C@@H](C)CO)S(=O)(=O)c2ccc(-c3ccncc3)cc2O[C@H]1CN(C)S(C)(=O)=O", "CPE inhibition": "8.89% (inactive)"}, {"smiles": "COc1ccc(C2(C)NC(=O)N(CC(=O)c3ccc4c(c3)OCO4)C2=O)cc1", "note": "(stereo not given)", "CPE inhibition": "53.4% (active)"}, {"smiles": "CN1c2ccc(-c3cccc(C#N)c3)cc2[C@@H]2[C@@H](CCN2C(=O)C2CCC2)[C@@H]1CO", "CPE inhibition": "-11% (inactive)"}, {"smiles": "Cc1noc(C)c1NC(=O)N(C)C[C@@H]1Oc2cc(Br)ccc2S(=O)(=O)N([C@@H](C)CO)C[C@H]1C", "CPE inhibition": "21.5% (active) and 2.3% (inactive)"}, {"smiles": "CNC[C@@H]1Oc2cc(C#CCC3CCCC3)ccc2S(=O)(=O)N([C@H](C)CO)C[C@H]1C", "CPE inhibition": "18.9% (inactive)"}, {"smiles": "Cc1ccccc1NC(=O)Cc1nc(COC(=O)CNC(=O)c2ccc(Cl)cc2Cl)cs1", "CPE inhibition": "-7.77% (inactive)"}, {"smiles": "C[C@@H]1CN([C@@H](C)CO)C(=O)c2cccc(NC(=O)C3CCOCC3)c2O[C@H]1CN(C)C(=O)NC1CCCCC1", "CPE inhibition": "-1.68% (inactive)"}, {"smiles": "CCCN1C[C@@H](C)[C@@H](OC)CN(C)C(=O)c2cc(NC(=O)c3ccccc3)ccc2OC[C@H]1C", "CPE inhibition": "-10.4% (inactive)"}]}]}
